According to PubChem BioAssay:
Inconclusive results are not listed. The source made the active and inactive calls.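 The calls were made as follows, unless noted: active = viability increase at or above a cutoff of the median across tested compounds plus 3 SD (cut at about 8.5% in these data, passing the limit was not always enough); inconclusive = some gains above the cutoff, reason not given; inactive = the rest.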

Test: doxorubicin toxicity protection in MRP-1 cells – H69AR cells, CellTiter-Glo, duplicate, MRP-1 activator project, pilot screen (AID 807);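 also: compound pretreatment 18-22 h then 72 h combined with doxorubicin; 0% = doxorubicin alone and 100% = vehicle without doxorubicin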
Conditions: H69AR viability with doxorubicin, CellTiter-Glo luminescence; at 10 µM; stronger effect = higher value

SMILES | viability increase
O=C(C1CC1)N1CCCN(C(=O)C2CC2)CC1 | -1.86% (inactive)
CN(CCCNC(=O)Cn1cc2c(n1)CCCC2)C1CCCCC1 | -3.43% (inactive)
Cc1cc(C(F)(F)F)nc(NCc2ccc(F)cc2)n1 | -1.57% (inactive)
O=C(c1coc2ccccc2c1=O)N1CCN(c2cccc(C(F)(F)F)c2)CC1 | 0.69% (inactive)
CCc1ccc(-c2nc(C(N)=O)c3[nH]c(=O)n(-c4ccccc4OC)c3n2)cc1 | -8.43% (inactive)
C=C(C)Cn1c(C2CC(=O)N(c3ccccc3F)C2)nc2ccccc21 (stereo not given) | -2.5% (inactive)
CC(CC1C(C#N)=C(N)OC2=C1C(=O)CCC2)c1ccccc1 (stereo not given) | -1.89% (inactive)
CCc1ncc(C(=O)c2ccc(OC)cc2)n1C | 3.42% (inactive)
CC(=O)Nc1nc(CC(=O)c2ccccc2)cs1 | -0.56% (inactive)
COc1ccc(-c2[nH]ncc2-c2cnc(C)s2)c(O)c1 | -1.25% (inactive)
CCCC(=O)Nc1nc2ccc(OCC)cc2s1 | 0.26% (inactive)
O=C(Nc1ccccc1)N1CCN2C(=O)c3ccccc3C12c1ccccc1 (stereo not given) | -2.35% (inactive)
COc1ccc(N2C(=O)C3CCCN3C2c2ccc(Cl)cc2)cc1 (stereo not given) | -2.6% (inactive)
CN(c1ccccc1)S(=O)(=O)c1cccc(C(=O)N2CCN(c3ccccn3)CC2)c1 | -0.97% (inactive)
CCOc1ccc(NC2c3ccccc3C(=O)N2c2ccc(Cl)cn2)cc1 (stereo not given) | -1.1% (inactive)
COc1ccc(Nc2nnc(Cc3ccc(Cl)cc3)c(=O)[nH]2)c(OC)c1 | 1.86% (inactive)
Cn1c(Cn2c(=O)sc3ccccc32)nnc1SCC(=O)Nc1ccc2c(c1)OCO2 | -5.8% (inactive)
COc1cc(OC)cc(C(=O)NCCn2ccc3ccccc32)c1 | -3.92% (inactive)
NC(=O)C1CCN(C(=O)c2cc3ccccn3n2)CC1 | -0.34% (inactive)
CC(Sc1ccc2nnc(-c3ccc(F)cc3)n2n1)C(=O)O (stereo not given) | -1.09% (inactive)

SMILES | viability increase
CCOC(=O)Cn1c(=O)oc2cc(S(=O)(=O)N3CCc4ccccc43)ccc21 | -1.01% (inactive)
CCOC(=O)c1csc(NC(=O)c2ccccc2)n1 | 4.7% (inactive)
CN(C)c1cccc(NC(=O)Cc2ccc(F)cc2)c1 | -4.02% (inactive)
CCOC(=O)c1sc2nc3n(c(=O)c2c1C)CCCCC3 | 6.25% (inactive)
CCOc1ccc(C2N(c3ccc(Cl)cc3)C(=O)C3CCCN32)cc1OC (stereo not given) | -1.98% (inactive)
CC1CCCCN1S(=O)(=O)c1coc(C(N)=O)c1 (stereo not given) | -2.18% (inactive)
Cc1ccc(NC(=O)CCNS(=O)(=O)c2cccc3nonc23)cc1 | -1.47% (inactive)
CCOC1=NC(C(=O)O)c2ccccc2/C(=C(/C)Cl)N1 (stereo not given) | 0.7% (inactive)
COc1cc(C2N(c3ccccc3)CCN2c2ccccc2)ccc1OC(C)=O | 0.59% (inactive)
COc1cc(S(=O)(=O)NCc2ccc3c(c2)OCO3)ccc1Cl | -2.38% (inactive)
CCOC(=O)c1cc(-c2ccc(F)cc2)n(CC(=O)Nc2nccs2)c1C | -5.35% (inactive)
O=C(C1CCN(S(=O)(=O)c2cccc3cccnc23)CC1)N1CCN(Cc2ccccc2)CC1 | 0.23% (inactive)
COc1ccc(Cl)cc1N(CC(=O)N1CCC(C)CC1)S(C)(=O)=O | -1.75% (inactive)
CCOC(=O)c1ccc2c(c1)NC(=O)C(N1CCN(c3ccc(OC)cc3)CC1)S2 (stereo not given) | -7.1% (inactive)
CS(=O)(=O)NCCCc1ccccc1 | -1.36% (inactive)
COc1ccc(C2C(C(=O)NCCN(C)C)c3cc(OC)c(OC)cc3C(=O)N2C)cc1OC (stereo not given) | -1.38% (inactive)
O=C(Nc1nccs1)c1cccc(S(=O)(=O)N2CCOCC2)c1 | -0.77% (inactive)
CC(C)C(C(=O)NC(C)(C)C)N1C(=O)c2ccccc2C1=O (stereo not given) | 0.34% (inactive)
CCOc1ccc(Br)cc1/C=N/O | -1.73% (inactive)
Cc1ccc(-n2c(SCC(=O)Nc3nccs3)nc3c(c2=O)SCC3)cc1 | -6.87% (inactive)

Test: viability of HCT116 without oncogenic beta-catenin – human colon tumor cells, pilot screen (AID 823;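 active = cell viability at or below a set limit in both duplicate runs, the limit being the all-compound median minus 4 SD, cut at about 23% in these data, passing the limit was not always enough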;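 also: 0% = wells killed by 20 µM Hyamine and 100% = untreated DMSO cell wells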)
Conditions: HCT116 beta-catenin knockout viability, CellTiter-Glo, 60 h; at 10 µM; stronger effect = lower value

SMILES | viability
O=C(C1CC1)N1CCCN(C(=O)C2CC2)CC1 | 98.8% (inactive)
CN(CCCNC(=O)Cn1cc2c(n1)CCCC2)C1CCCCC1 | 99.2% (inactive)
Cc1cc(C(F)(F)F)nc(NCc2ccc(F)cc2)n1 | 90.5% (inactive)
O=C(c1coc2ccccc2c1=O)N1CCN(c2cccc(C(F)(F)F)c2)CC1 | 99.8% (inactive)
CCc1ccc(-c2nc(C(N)=O)c3[nH]c(=O)n(-c4ccccc4OC)c3n2)cc1 | 15.6% (active)
C=C(C)Cn1c(C2CC(=O)N(c3ccccc3F)C2)nc2ccccc21 (stereo not given) | 100% (inactive)
CC(CC1C(C#N)=C(N)OC2=C1C(=O)CCC2)c1ccccc1 (stereo not given) | 98.6% (inactive)
CCc1ncc(C(=O)c2ccc(OC)cc2)n1C | 105% (inactive)
CC(=O)Nc1nc(CC(=O)c2ccccc2)cs1 | 102% (inactive)
COc1ccc(-c2[nH]ncc2-c2cnc(C)s2)c(O)c1 | 99.2% (inactive)
CCCC(=O)Nc1nc2ccc(OCC)cc2s1 | 86.8% (inactive)
O=C(Nc1ccccc1)N1CCN2C(=O)c3ccccc3C12c1ccccc1 (stereo not given) | 89.9% (inactive)
COc1ccc(N2C(=O)C3CCCN3C2c2ccc(Cl)cc2)cc1 (stereo not given) | 101% (inactive)
CN(c1ccccc1)S(=O)(=O)c1cccc(C(=O)N2CCN(c3ccccn3)CC2)c1 | 81% (inactive)
CCOc1ccc(NC2c3ccccc3C(=O)N2c2ccc(Cl)cn2)cc1 (stereo not given) | 94.2% (inactive)
COc1ccc(Nc2nnc(Cc3ccc(Cl)cc3)c(=O)[nH]2)c(OC)c1 | 100% (inactive)
Cn1c(Cn2c(=O)sc3ccccc32)nnc1SCC(=O)Nc1ccc2c(c1)OCO2 | 105% (inactive)
COc1cc(OC)cc(C(=O)NCCn2ccc3ccccc32)c1 | 92.8% (inactive)
NC(=O)C1CCN(C(=O)c2cc3ccccn3n2)CC1 | 103% (inactive)
CC(Sc1ccc2nnc(-c3ccc(F)cc3)n2n1)C(=O)O (stereo not given) | 100% (inactive)

SMILES | viability
CCOC(=O)Cn1c(=O)oc2cc(S(=O)(=O)N3CCc4ccccc43)ccc21 | 91.8% (inactive)
CCOC(=O)c1csc(NC(=O)c2ccccc2)n1 | 101% (inactive)
CN(C)c1cccc(NC(=O)Cc2ccc(F)cc2)c1 | 85.4% (inactive)
CCOC(=O)c1sc2nc3n(c(=O)c2c1C)CCCCC3 | 87.5% (inactive)
CCOc1ccc(C2N(c3ccc(Cl)cc3)C(=O)C3CCCN32)cc1OC (stereo not given) | 98.7% (inactive)
CC1CCCCN1S(=O)(=O)c1coc(C(N)=O)c1 (stereo not given) | 105% (inactive)
Cc1ccc(NC(=O)CCNS(=O)(=O)c2cccc3nonc23)cc1 | 105% (inactive)
CCOC1=NC(C(=O)O)c2ccccc2/C(=C(/C)Cl)N1 (stereo not given) | 101% (inactive)
COc1cc(C2N(c3ccccc3)CCN2c2ccccc2)ccc1OC(C)=O | 96.3% (inactive)
COc1cc(S(=O)(=O)NCc2ccc3c(c2)OCO3)ccc1Cl | 97.3% (inactive)
CCOC(=O)c1cc(-c2ccc(F)cc2)n(CC(=O)Nc2nccs2)c1C | 59% (inactive)
O=C(C1CCN(S(=O)(=O)c2cccc3cccnc23)CC1)N1CCN(Cc2ccccc2)CC1 | 105% (inactive)
COc1ccc(Cl)cc1N(CC(=O)N1CCC(C)CC1)S(C)(=O)=O | 96.6% (inactive)
CCOC(=O)c1ccc2c(c1)NC(=O)C(N1CCN(c3ccc(OC)cc3)CC1)S2 (stereo not given) | 74.6% (inactive)
CS(=O)(=O)NCCCc1ccccc1 | 96.6% (inactive)
COc1ccc(C2C(C(=O)NCCN(C)C)c3cc(OC)c(OC)cc3C(=O)N2C)cc1OC (stereo not given) | 101% (inactive)
O=C(Nc1nccs1)c1cccc(S(=O)(=O)N2CCOCC2)c1 | 92.8% (inactive)
CC(C)C(C(=O)NC(C)(C)C)N1C(=O)c2ccccc2C1=O (stereo not given) | 101% (inactive)
CCOc1ccc(Br)cc1/C=N/O | 80.3% (inactive)
Cc1ccc(-n2c(SCC(=O)Nc3nccs3)nc3c(c2=O)SCC3)cc1 | 94.2% (inactive)
